Experimental data from PubChem BioAssay (EPA / NIEHS).
Active and inactive are the calls of the source. Rule for the calls: active = hit-call score of the fitted dose curve at least 0.9, where 1 is the maximum; inactive = score below 0.9.

Assay: ATG_Sox_CIS: Attagene CIS-FACTORIAL HepG2 Assay for human SRY-box transcription factor (SOX) (AID 2282960)
Settings: HepG2 Attagene cis-factorial SOX reporter, mRNA; actives raise or lower the signal
Procedure: ATG_CIS is a cell-based, multiplexed-readout assay that uses HepG2, a human liver cell line, with measurements taken at 24 hours after chemical dosing in a 24-well plate.ATG_Sox_CIS is one of 52 assay component(s) measured or calculated from the ATG_CIS assay. It is designed to make measurements of mRNA induction, a form of inducible reporter, as detected with fluorescence intensity signals by Reverse transcription polymerase chain reaction (RT-PCR) and Capillary electrophoresis technology.Data from the assay component ATG_Sox_CIS was analyzed into 1 assay endpoint. This assay endpoint, ATG_Sox_CIS, was analyzed with bidirectional fitting relative to DMSO as the negative control and baseline of activity. Using a type of inducible reporter, measures of mRNA for gain or loss-of-signal activity can be used to understand the reporter gene at the transcription factor-level as they relate to the gene SOX1. Furthermore, this assay endpoint can be referred to as a primary readout, because this assay has produced multiple assay endpoints where this one serves a reporter gene function. To generalize the intended target to other relatable targets, this assay endpoint is annotated to the dna binding intended target family, where the subfamily is HMG box protein.
Human liver HepG2 cells are transiently transfected with multiple reporter transcription units (MRTUs) in 6-well plates using FuGene 6 reagent (Roche; 3 ml FuGene/1 mg DNA). The MRTU constructs are regulated by a cis-regulating element (promoter). […] A major difference between the CIS and TRANS system is that in CIS activities of endogenous TFs are measured, whereas the TRANS assay evaluates changes in activities of exogenous, chimeric NR-Gal4 proteins. […] At the end of 24 hour incubation, total RNA was isolated using TriZol reagent (Invitrogen). The isolated RNA is then reverse-transcribed using oligo(dT) primer and Mo-MLV reverse transcriptase (Invitrogen) with DNAse I (Ambion) treatment for 30 min. The one-tenth of the produced cDNA was amplified by PCR using Taq DNA polymerase (Invitrogen) and two reporter sequence-specific primers. The PCR products were fluorescently labeled by primer extension with 6-arboxyfluorescein (6-FAM) 5'-labeled reporter sequence-specific primer (2 min at 95 C, 20 s at 68 C and 10 min at 72 C) and these products were digested with 5U of HpaI (New England Biolabs) for 2h at 37 C. The fragments were purified using Qiaquick PCR columns (Qiagen), analyzed on an ABI 3130xL genetic analyzer (Applied Biosystems) with peak positions identified by using a set of X-rhodamine (ROX)-labeled MapMarker1000 molecular weight standards (BioVentures). The raw capillary electrophoresis data was processed using Attagraph software (Attagene).

| Structure (SMILES) | outcome | AC50 |
| --- | --- | --- |
| Cc1ccc2ncccc2c1 | inactive |  |
| CC(=O)C(C)=CC1C(C)=CCCC1(C)C (stereo not given) | inactive |  |
| Cc1oc(-c2ccccc2)nc1CCOc1cccc2c1ccn2CCC(=O)O | inactive |  |
| Nc1ccc(S(=O)(=O)c2ccc(N)cc2)cc1 | inactive |  |
| O=c1c(O)c(-c2ccc(O)c(O)c2)oc2cc(O)cc(O)c12 | inactive |  |
| CC1(C)NC(=O)NC1=O | inactive |  |
| COc1cc(/C=C/C(=O)CC(=O)/C=C/c2ccc(O)c(OC)c2)ccc1O |  | 43.1 µM (active) |
| CC(=O)OC/C=C(\C)CCC=C(C)C | inactive |  |
| CN[C@H]1CC[C@@H](c2ccc(Cl)c(Cl)c2)c2ccc(S(N)(=O)=O)cc21 | inactive |  |
| OC[C@@H](O)[C@@H](O)[C@H](O)[C@H](O)CO | inactive |  |
| O=C(O)CCCCC(=O)O | inactive |  |
| CC(=O)OCCOCCOCCOC(C)=O | inactive |  |
| CCCCN(CCCC)CCCC | inactive |  |
| COCCOC[C@H](CC1(C(=O)NC2CCC(C(=O)O)CC2)CCCC1)C(=O)Oc1ccc2c(c1)CCC2 (stereo not given in full) | inactive |  |
| CC1(C)CC(N=C=O)CC(C)(CN=C=O)C1 (stereo not given) | inactive |  |
| C[C@]12C=CC(=O)C=C1CC[C@@H]1[C@@H]2C(=O)C[C@@]2(C)[C@H]1CC[C@]2(O)C(=O)CO | inactive |  |
| Cc1ccc(C)c(O)c1C | inactive |  |
| CCCCCCCCCCCC(=O)OC | inactive |  |
| CC(CO)OC(C)CO (stereo not given) (tested in a mixture with another compound) | inactive |  |
| O=c1[nH]cc(F)c(=O)[nH]1 | inactive |  |

| Structure (SMILES) | outcome | AC50 |
| --- | --- | --- |
| CC(C)c1ccc(C(=O)N=C(N)N)cc1S(C)(=O)=O | inactive |  |
| O=C(OCCCCCOC(=O)c1ccccc1)c1ccccc1 | inactive |  |
| COc1ccc2c(c1)c(CC(=O)O)c(C)n2C(=O)c1ccc(Cl)cc1 | inactive |  |
| CCCCCCCCCCC | inactive |  |
| Cc1c(C(=O)O)c(O)cc2c1C(=O)c1c(O)c([C@@H]3O[C@H](CO)[C@@H](O)[C@H](O)[C@H]3O)c(O)c(O)c1C2=O | inactive |  |
| COc1cc(S(=O)(=O)O)c(C)cc1N=Nc1c(O)ccc2cc(S(=O)(=O)O)ccc12 | inactive |  |
| CC(C)(C)c1cc(O)c(C(C)(C)C)cc1O |  | 114 µM (active) |
| CCCCCCCC=O | inactive |  |
| CCCCOC(=O)CCCCCCCCC(=O)OCCCC | inactive |  |
| CCCCC(CC)COC(=O)CC(C(=O)OCC(CC)CCCC)S(=O)(=O)O (stereo not given) | inactive |  |
| CC(=O)Oc1ccccc1C(=O)O | inactive |  |
| Cc1ccc(N(C)C)cc1 | inactive |  |
| COC(=O)c1ccc(O)cc1 | inactive |  |
| Cc1cccc(C)c1O | inactive |  |
| Oc1ccc2c(c1)OC[C@@H](N1CCC(O)(c3ccc(F)cc3)CC1)[C@H]2O | inactive |  |
| NCCO | inactive |  |
| Clc1cc(Cl)c(Cl)cc1Cl | inactive |  |
| CCCCCCCCCCCCCCCC | inactive |  |
| COc1cc(-c2nc(NC(=O)c3cc4cc(C)cc(C)c4n3CC(=O)O)sc2CCC2CCCCC2)c(OC)cc1Cl |  | 100 µM (active) |
| CCCCCCC(=O)OCC | inactive |  |
